Laboratory results published in PubChem BioAssay AID1159580 (chemical genetic matrix, 2015).
Screen size: about 5,500 compounds; about 2,000 (36%) were called active. Another 18% or so got no clear call; they are omitted. Rule as the data show it: active = normalized growth mostly below about 0.91 (no sharp cut-off); inconclusive = no clear call, values can overlap the other calls; inactive = mostly above about 0.92. This is one part of the list.

Test: chemical genetic growth profiling, strain panel (AID 1159580);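 also: tested at 20 µM; growth read once vehicle control cultures reached saturation at 30 °C; 1 = growth at the plate median or of vehicle wells; lower values mean less growth of the strain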
Conditions: S. cerevisiae deletion strains, growth OD

Measured: normalized growth

O=c1c(-c2ccc3c(c2)OCO3)coc2cc(O)ccc12
inactive: locus YAL013W, strain DEP1, active compounds read low 1 | locus YAL021C, strain ccr4, active compounds read low 0.994 | locus YAL026C, strain drs2, active compounds read low 1 | locus YAL030W, strain snc1, active compounds read low 0.991 | locus YBL061C, strain skt5, active compounds read low 0.99 | locus YBR009C, strain hhf1, active compounds read low 0.978 | locus YBR021W, strain FUR4, active compounds read low 0.991 | locus YBR023C, strain chs3, active compounds read low 0.996 | locus YBR171W, strain sec66, active compounds read low 1 | locus YBR229C, strain ROT2, active compounds read low 0.989 | locus YBR231C, strain swc5, active compounds read low 0.985 | locus YBR279W, strain paf1, active compounds read low 0.994 | locus YCL011C, strain gbp2, active compounds read low 0.999 | locus YCL016C, strain dcc1, active compounds read low 0.993 | locus YCL029C, strain bik1, active compounds read low 0.969 | locus YCL061C, strain MRC1, active compounds read low 0.998 | locus YCL069W, strain vba3, active compounds read low 1 | locus YCR088W, strain abp1, active compounds read low 0.998 | locus YDL005C, strain med2, active compounds read low 0.984 | locus YDL035C, strain GPR1, active compounds read low 1 | locus YDL040C, strain nat1, active compounds read low 0.993 | locus YDL074C, strain BRE1, active compounds read low 1.04 | locus YDL101C, strain DUN1, active compounds read low 0.998 | locus YDL134C, strain PPH21, active compounds read low 1 | locus YDL185W, strain tfp1, active compounds read low 0.981 | locus YDL192W, strain arf1, active compounds read low 0.977 | locus YDR001C, strain nth1, active compounds read low 1.01 | locus YDR069C, strain doa4, active compounds read low 0.977 | locus YDR101C, strain arx1, active compounds read low 0.98 | locus YDR137W, strain rgp1, active compounds read low 0.979 | locus YDR150W, strain NUM1, active compounds read low 0.995 | locus YDR159W, strain sac3, active compounds read low 0.96 | locus YDR162C, strain NBP2, active compounds read low 1.01 | locus YDR195W, strain ref2 0.957 | locus YDR297W, strain sur2, active compounds read low 0.989 | locus YDR318W, strain mcm21, active compounds read low 0.972 | locus YDR334W, strain swr1, active compounds read low 1 | locus YDR335W, strain msn5, active compounds read low 1 | locus YDR388W, active compounds read low 0.973 | locus YDR392W, strain spt3, active compounds read low 0.919 | locus YDR502C, strain sam2, active compounds read low 0.992 | locus YEL003W, strain gim4, active compounds read low 1 | locus YEL037C, strain rad23, active compounds read low 1 | locus YEL061C, strain CIN8 (second series), active compounds read low 1.01 | locus YEL061C, strain CIN8, active compounds read low 0.998 | locus YER015W, strain faa2, active compounds read low 0.99 | locus YER016W, strain bim1, active compounds read low 0.988 | locus YER110C, active compounds read low 0.979 | locus YER111C, strain swi4, active compounds read low 1 | locus YER155C, strain BEM2 (second series), active compounds read low 0.974 | locus YER155C, strain BEM2, active compounds read low 0.995 | locus YER167W, strain BCK2, active compounds read low 0.983 | locus YFR010W, strain ubp6, active compounds read low 1 | locus YGL078C, strain dbp3, active compounds read low 0.98 | locus YGL086W, strain mad1, active compounds read low 0.983 | locus YGL167C, strain pmr1, active compounds read low 0.988 | locus YGL173C, strain kem1, active compounds read low 0.995 | locus YGL227W, strain vid30, active compounds read low 1 | locus YGL240W, strain doc1, active compounds read low 0.952 | locus YGL248W, strain PDE1, active compounds read low 0.991 | locus YGL253W, strain hxk2, active compounds read low 1 | locus YGR078C, strain PAC10, active compounds read low 1.01 | locus YGR135W, strain pre9, active compounds read low 0.987 | locus YGR229C, strain SMI1, active compounds read low 1.03 | locus YGR252W, strain gcn5, active compounds read low 0.932 | locus YHR013C, strain ard1, active compounds read low 0.96 | locus YHR027C, strain rpn1, active compounds read low 0.994 | locus YHR030C, strain SLT2, active compounds read low 0.998 | locus YHR079C, strain IRE1 (second series), active compounds read low 0.964 | locus YHR094C, strain hxt1, active compounds read low 0.981 | locus YHR129C, strain ARP1, active compounds read low 1 | locus YHR142W, strain chs7, active compounds read low 1.01 | locus YHR200W, strain rpn10, active compounds read low 0.978 | locus YIL066C, strain RNR3, active compounds read low 0.998 | locus YIL073C, strain SPO22, active compounds read low 0.93 | locus YIL125W, strain kgd1, active compounds read low 0.993 | locus YIR030C, strain dcg1, active compounds read low 0.984 | locus YJL092W, strain hpr5, active compounds read low 1.01 | locus YJL095W, strain BCK1 (second series), active compounds read low 0.989 | locus YJL095W, strain BCK1, active compounds read low 1.04 | locus YJL115W, strain asf1, active compounds read low 0.995 | locus YJL129C, strain trk1, active compounds read low 0.99 | locus YJL134W, strain LCB3, active compounds read low 0.991 | locus YJL154C, strain vps35, active compounds read low 1.01 | locus YJL164C, strain tpk1, active compounds read low 0.979 | locus YJL166W, strain qcr8, active compounds read low 0.974 | locus YJL168C, strain set2, active compounds read low 0.983 | locus YJL187C, strain SWE1 (second series), active compounds read low 1 | locus YJL187C, strain SWE1, active compounds read low 0.987
